The text below walks through data of PubChem BioAssay (Tox21).

Values without a mark were called inactive. Inconclusive results are not listed. A structure can be active in one record and inactive in another. Calls of active or inactive are those of the source. Unless noted, calls come from the whole dose curve; as a rule, active = well fitted curve in the direction sought with a large enough effect in the repeat runs; inconclusive = weak or mixed curves; inactive = no such curve, though single readings can be large; an effect the other way counts as inactive or inconclusive.

The nature of assay [1]: qHTS assay to identify small molecule antagonists of the glucocorticoid receptor (GR) signaling pathway - cell viability counter screen (AID 720693). Note: nearly all actives have a fitted effect of over 55% in size. Background: In qHTS, concentration-response curves come from the screen itself.
Assay [2] can be described thus: qHTS assay for identifying genotoxic compounds that show differential cytotoxicity against isogenic chicken DT40 cell lines with known DNA damage response pathways - wild type cell line (AID 743012). Note: nearly all actives have a fitted effect of over 60% in size. The essentials: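 Using parental DT40 (300 cells/well), compounds delivered in DMSO incubate 40 h at 37 C/5% CO2. CellTiter-Glo reagent then stands 30 min at room temperature, and luminescence gives cell viability.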

A short description of assay [3]: qHTS assay for identifying genotoxic compounds that show differential cytotoxicity against isogenic chicken DT40 cell lines with known DNA damage response pathways - Rev3 mutant cell line (AID 743014). Note: nearly all actives have a fitted effect of over 55% in size.
The nature of assay [4]: qHTS assay for identifying genotoxic compounds that show differential cytotoxicity against isogenic chicken DT40 cell lines with known DNA damage response pathways - Rad54/Ku70 mutant cell line (AID 743015). Note: nearly all actives have a fitted effect of over 60% in size.
A short description of assay [5]: qHTS assay to identify small molecule antagonists of the androgen receptor (AR) signaling pathway - cell viability counter screen (AID 743033; note: nearly all actives have a fitted effect of over 45% in size).
Assay [6] concerns the target Androgen receptor (Homo sapiens) (UniProt P10275). Description: qHTS assay to identify small molecule antagonists of the androgen receptor (AR) signaling pathway (AID 743035; active = well fitted inhibition curve with a large enough effect in the signal ratio in the repeat runs, not every such curve was filed as active; the % refers to the signal ratio). The essentials: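 Using qHTS, AR-UAS-bla GripTite HEK293 cells received compound, then R1881, and were cultured 16 h at 37C/5% CO2 before a 2 h room-temperature LiveBLAzer B/G FRET substrate step and fluorescence measurement.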

Assay [7] shares this target. Description: qHTS assay to identify small molecule agonists of the androgen receptor (AR) signaling pathway (AID 743036; active = well fitted activation curve with a large enough effect in the signal ratio in the repeat runs, with a control signal flat, not every such curve was filed as active; the % refers to the signal ratio). A digest of the protocol: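 In this Tox21 qHTS, 2,000 HEK293 AR-bla cells per well were incubated with compounds for 16 h at 37C and 5% CO2. Fluorescence intensity was recorded 2 h after adding LiveBLAzer B/G FRET substrate at room temperature.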

Assay [8] shares this target. Description: qHTS assay to identify small molecule agonists of the androgen receptor (AR) signaling pathway using the MDA cell line (AID 743040; note: nearly all actives have a fitted effect of over 20% in size). A digest of the protocol:
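Human breast carcinoma MDA-kb2 reporter cells (MMTV-luc, AR/GR elements) were treated for 16 h at 37C in 0% CO2 following a 5 h settling period. Signal was quantified by ONE-Glo luminescence.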

The nature of assay [9]: qHTS assay to identify small molecule antagonists of the androgen receptor (AR) signaling pathway using the MDA cell line - cell viability counter screen (AID 743041; note: nearly all actives have a fitted effect of over 45% in size; note: potency is the fitted concentration of half-maximal effect). A digest of the protocol: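 Same-well cytotoxicity was assessed by CellTiter-Fluor in MDA-kb2 AR-luc cells after 16 h of compound treatment under R1881 agonism.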
For assay [10], the target named is Androgen receptor (Homo sapiens) (UniProt P10275). Kind of assay: qHTS assay to identify small molecule antagonists of the androgen receptor (AR) signaling pathway using the MDA cell line (AID 743042; note: nearly all actives have a fitted effect of over 55% in size). A digest of the protocol: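 MDA-kb2 breast carcinoma cells carrying MMTV-luciferase (AR/GR responsive) were co-treated with compounds and the agonist R1881 for 16 h at 37C. Inhibition read as ONE-Glo luminescence; CellTiter-Fluor fluorescence measured in parallel for cytotoxicity.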
Sequence of Androgen receptor (Homo sapiens) (P10275 whole entry, looked up): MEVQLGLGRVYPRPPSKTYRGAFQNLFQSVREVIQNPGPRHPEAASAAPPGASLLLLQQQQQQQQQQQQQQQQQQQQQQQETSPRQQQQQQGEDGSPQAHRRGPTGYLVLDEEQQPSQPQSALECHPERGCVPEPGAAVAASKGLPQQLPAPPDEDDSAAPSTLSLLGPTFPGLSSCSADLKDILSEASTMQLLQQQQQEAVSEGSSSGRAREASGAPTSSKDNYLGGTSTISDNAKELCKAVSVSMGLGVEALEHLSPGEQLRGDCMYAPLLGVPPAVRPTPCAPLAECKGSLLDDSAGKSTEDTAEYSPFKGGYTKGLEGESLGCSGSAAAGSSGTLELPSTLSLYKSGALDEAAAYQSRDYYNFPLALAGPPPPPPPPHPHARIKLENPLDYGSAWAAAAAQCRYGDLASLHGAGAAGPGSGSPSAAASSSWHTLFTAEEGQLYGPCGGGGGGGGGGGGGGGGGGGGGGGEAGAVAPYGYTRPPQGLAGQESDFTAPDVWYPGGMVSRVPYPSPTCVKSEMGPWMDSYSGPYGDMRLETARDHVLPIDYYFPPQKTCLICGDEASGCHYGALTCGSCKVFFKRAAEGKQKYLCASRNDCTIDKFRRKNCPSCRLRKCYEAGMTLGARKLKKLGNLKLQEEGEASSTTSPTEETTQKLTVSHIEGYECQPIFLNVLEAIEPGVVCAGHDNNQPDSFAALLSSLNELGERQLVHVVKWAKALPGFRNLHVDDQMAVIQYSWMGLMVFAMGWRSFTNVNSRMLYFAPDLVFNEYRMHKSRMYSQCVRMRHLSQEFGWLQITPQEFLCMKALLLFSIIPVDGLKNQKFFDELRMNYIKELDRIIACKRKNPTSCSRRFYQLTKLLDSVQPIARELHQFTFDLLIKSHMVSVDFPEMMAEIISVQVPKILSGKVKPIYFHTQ

A short description of assay [11]: qHTS assay to identify small molecule antagonists of the thyroid receptor (TR) signaling pathway - cell viability counter screen (AID 743064). Note: nearly all actives have a fitted effect of over 50% in size. Note: potency is the fitted concentration of half-maximal effect. The essentials: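 Counter screen for cytotoxicity: compound plus T3 (1 nM final) on GH3.TRE-Luc cells, 23.5 h at 37 °C, then fluorescence viability readout with CellTiter-Fluor.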
Assay [12] is described as follows: qHTS assay to identify small molecule antagonists of the thyroid receptor (TR) signaling pathway (AID 743065). Note: series mostly up to about 70 µM; nearly all actives have a fitted effect of over 55% in size. A digest of the protocol:
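GH3.TRE-Luc rat pituitary cells (two TREs driving luciferase) were dosed with compound, then stimulated with 1 nM T3 (final) for 23.5 h at 37 C. ONE-Glo luminescence was the read-out, with CellTiter-Fluor fluorescence as the cytotoxicity counter-screen.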

The test system of assay [13] is thyroid hormone receptor (rat, GH3 cells). Kind of assay: qHTS assay to identify small molecule agonists of the thyroid receptor (TR) signaling pathway (AID 743066; calls by dose curve).
Assay [14] is described as follows: qHTS assay to identify small molecule antagonists of the estrogen receptor alpha (ER-alpha) signaling pathway - cell viability counter screen (AID 743074; calls by dose curve;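 note: HEK293 cells carrying ER-alpha-UAS-bla reporter stimulated with 17beta-estradiol; nearly all actives have a fitted effect of over 45% in size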).
The nature of assay [15]: qHTS assay to identify small molecule antagonists of the estrogen receptor alpha (ER-alpha) signaling pathway using the BG1 cell line - cell viability counter screen (AID 743081). For activity change, negative = cytotoxicity: series mostly up to about 70 µM.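 Note: compound given together with 17beta-estradiol as the ER stimulus; nearly all actives have a fitted effect of over 45% in size.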 Note: potency is the fitted concentration of half-maximal effect.
Another assay has as its target Aromatase (Homo sapiens) (UniProt P11511). Description: qHTS assay to identify aromatase inhibitors (AID 743083).
For assay [16], the target named is Estrogen receptor (Homo sapiens) (UniProt P03372). Kind of assay: qHTS assay to identify small molecule antagonists of the estrogen receptor alpha (ER-alpha) signaling pathway (AID 743069; active = well fitted curve in the direction sought with a large enough effect in the signal ratio in the repeat runs, not every such curve was filed as active; the % refers to the signal ratio). A digest of the protocol:
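Reporter cells (ER-alpha-bla, HEK293 background) are conditioned overnight in stripped-serum medium (2% charcoal-stripped FBS). Compound and 17beta-estradiol exposure runs 18 hr at 37C, 5% CO2.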

For assay [17] the target is unchanged. Description: qHTS assay to identify small molecule agonists of the estrogen receptor alpha (ER-alpha) signaling pathway (AID 743075; calls by dose curve;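 note: HEK293 GripTite cells with ER-alpha and UAS-driven beta-lactamase reporter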).
Assay [18] shares this target. Description: qHTS assay to identify small molecule agonists of the estrogen receptor alpha (ER-alpha) signaling pathway using the BG1 cell line (AID 743079). Note: nearly all actives have a fitted effect of over 20% in size.
Assay [19] in a line: qHTS assay to identify small molecule antagonists of the estrogen receptor alpha (ER-alpha) signaling pathway using the BG1 cell line (AID 743080; calls by dose curve;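 note: BG1 cells stimulated with 17beta-estradiol alongside compound; series mostly up to about 70 µM; nearly all actives have a fitted effect of over 25% in size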). A digest of the protocol: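 Luciferase inhibition measured with ONE-Glo after 30 min at RT in BG1Luc4E2 cells given test compounds and 17beta-estradiol for 21.5 h at 37 C; CellTiter-Fluor viability read in the same wells beforehand.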
% is set by controls: 0 for no effect and ±100 for the full control effect.

Sequence of Estrogen receptor (Homo sapiens) (P03372 whole entry, looked up): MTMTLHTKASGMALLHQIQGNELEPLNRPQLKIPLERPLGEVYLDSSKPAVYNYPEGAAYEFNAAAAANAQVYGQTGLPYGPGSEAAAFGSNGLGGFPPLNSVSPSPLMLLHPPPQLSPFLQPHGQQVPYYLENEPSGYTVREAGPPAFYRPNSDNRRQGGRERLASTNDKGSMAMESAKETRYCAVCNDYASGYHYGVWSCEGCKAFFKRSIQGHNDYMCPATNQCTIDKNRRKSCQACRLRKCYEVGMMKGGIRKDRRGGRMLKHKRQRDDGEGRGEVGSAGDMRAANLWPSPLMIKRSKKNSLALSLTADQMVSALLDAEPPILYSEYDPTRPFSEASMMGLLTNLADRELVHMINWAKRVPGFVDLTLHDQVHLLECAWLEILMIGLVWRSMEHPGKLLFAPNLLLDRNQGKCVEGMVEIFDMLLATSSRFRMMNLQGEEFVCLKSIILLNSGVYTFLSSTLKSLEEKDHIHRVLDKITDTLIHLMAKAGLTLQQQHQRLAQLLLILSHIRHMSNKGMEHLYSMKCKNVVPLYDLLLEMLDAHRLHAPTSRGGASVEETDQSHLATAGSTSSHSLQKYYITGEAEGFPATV
Sequence of Aromatase (Homo sapiens) (P11511 whole entry, looked up): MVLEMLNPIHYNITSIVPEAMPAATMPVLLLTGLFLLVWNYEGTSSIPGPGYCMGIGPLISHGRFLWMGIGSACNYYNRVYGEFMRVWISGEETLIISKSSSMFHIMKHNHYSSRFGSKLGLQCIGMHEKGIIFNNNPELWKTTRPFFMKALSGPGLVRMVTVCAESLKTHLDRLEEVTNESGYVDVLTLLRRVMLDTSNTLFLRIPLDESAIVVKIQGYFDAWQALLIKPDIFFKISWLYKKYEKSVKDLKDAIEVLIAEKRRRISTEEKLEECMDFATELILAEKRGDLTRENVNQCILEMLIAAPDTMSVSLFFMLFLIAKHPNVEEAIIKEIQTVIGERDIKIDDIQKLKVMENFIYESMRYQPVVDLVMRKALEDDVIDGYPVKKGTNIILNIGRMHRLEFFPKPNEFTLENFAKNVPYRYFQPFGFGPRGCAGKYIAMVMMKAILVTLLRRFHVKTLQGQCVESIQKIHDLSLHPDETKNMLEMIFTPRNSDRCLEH

Regarding `CC(C)[C@H]1CC[C@H](C)C[C@@H]1O`, the compound was classed as inactive in assay [1], in assay [5], in [6], in [7], in assay [10] and in [13]. Also, the compound was called inactive (in [14]; in the assay with Aromatase (Homo sapiens)). The Potency result in [2], in assay [3], in assay [4], in assay [8], in assay [9] and in [11] was “inactive” in each case. For the same compound, the Potency result in assay [12] and in assay [15] was “inactive” each time.
For the compound `OC[C@H]1O[C@@H](O[C@@H]2[C@@H](CO)O[C@](O)(CO)[C@H]2O)[C@H](O)[C@@H](O)[C@H]1O`, the outcome in assay [1], in assay [5], in assay [7], in assay [10], in [13] and in assay [16] was inactive. For the same compound, the compound was called inactive (in assay [14]; in assay [19]; with Aromatase (Homo sapiens)). Further, the Potency result in assay [2], in assay [3], in [4], in assay [8], in [9] and in assay [11] was “inactive” throughout. For the same compound, the Potency entry in assay [12], in assay [17], in [18] and in assay [15] was “inactive” in each case.
Take `O=S(=O)(O)c1ccc2c(N=Nc3ccc(S(=O)(=O)O)c4ccccc34)c(O)c(S(=O)(=O)O)cc2c1`: the result in assay [1], in assay [5], in assay [13] and in assay [14] was inactive. In addition, the Potency entry in [2] and in [3] was “inactive” each time. Further, in assay [4], the activity change, negative = cytotoxicity is 0.0993% [at 8.55 µM]. Also, the values for the Potency in [9], in assay [11] and in [15] were 22.1 µM (active), 21.1 µM (active) and 9.44 µM (active), respectively. Further, in assay [9], the viability change, negative = cytotoxic was -3.01% [at 8.47 µM]. Also, the activity change, negative = cytotoxic in assay [11] is -5.75% [at 8.44 µM]. Moreover, the activity, negative = inhibition in assay [12] was -4.92% [at 8.44 µM]; with Aromatase (Homo sapiens), -13.1% [at 8.47 µM].
As to `CC12CCC(C1)C(C)(C)C2O` (centres undefined), the compound was classed as inactive in [1], in [5], in assay [13], in assay [16], in assay [14] and in assay [19]. The result with Aromatase (Homo sapiens) was inactive. The Potency result in [2], in assay [3], in assay [4], in [9], in assay [11] and in [12] was “inactive” throughout. In addition, the Potency result in assay [17], in [18] and in assay [15] was “inactive” throughout.
For the compound `COC(C)(OC)OC`, the outcome in [1], in assay [5], in assay [6], in [7], in assay [10] and in assay [13] was inactive. The result (in assay [16]; in [19]; with Aromatase (Homo sapiens)) was inactive. Moreover, the Potency entry in assay [2], in assay [3], in assay [4], in [8], in [9] and in assay [11] was “inactive” in each case. Further, the Potency entry in assay [12], in [17], in [18] and in assay [15] was “inactive” each time.
With `CC(S)C(C)S` (centres undefined), the result in [1], in [5], in [6], in assay [7], in assay [10] and in [13] was inactive. The call (in assay [16]; in assay [14]; in assay [19]; in the assay with Aromatase (Homo sapiens)) was inactive. Moreover, the Potency entry in assay [2], in assay [3], in assay [4], in assay [8], in [9] and in assay [11] was “inactive” each time. The Potency result in [12], in [17], in assay [18] and in [15] was “inactive” throughout.
Consider `CC(=O)O[C@H]1C[C@@H]2CC[C@@]1(C)C2(C)C`, for which the outcome in assay [1], in assay [5], in assay [6], in assay [7], in assay [10] and in [14] was inactive. The compound was classed as inactive with Aromatase (Homo sapiens). Also, the Potency result in assay [2], in [3], in [4], in assay [8], in assay [9] and in assay [11] was “inactive” throughout. Further, the Potency entry in [15] was “inactive”.
Regarding `CC1(C)Oc2ccc(C#N)cc2[C@@H](N2CCCC2=O)[C@@H]1O`, the compound was called inactive in [1], in assay [5], in assay [13], in assay [16], in assay [14] and in assay [19]. For the same compound, in the assay with Aromatase (Homo sapiens), the compound was called inactive. Besides, the Potency result in assay [2], in assay [3], in [4], in assay [9], in [11] and in assay [12] was “inactive” throughout. Besides, the Potency result in assay [17], in [18] and in [15] was “inactive” throughout.
